PubChem BioAssay AID639 (Emory University Molecular Libraries Screening Center, 2007)
In all, about 86,000 compounds went through this assay and about 1,200 (1.4%) were called active. The sample as a whole holds a higher share of actives than the screen did. A number with no mark means an inactive call. No stated cut-off is given here; in the data, active means activity above about 200%; inactive means the rest.

What follows are molecules tested against Estrogen receptor (Homo sapiens) (UniProt P03372) (assay: ERα coactivator recruitment potentiators – biochemical, TR-FRET, ERα LBD, low estradiol, primary screen (AID 639;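 further: binding measured in presence of low estradiol as agonist stimulus; 0% = peptide alone without receptor and 100% = receptor with peptide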)). Details: TR-FRET ERalpha-LBD/SRC-Cy5 coactivator binding, 2 h; at 25.6 µM; hits give high values; 100 = basal binding, no effect.
Chain of Estrogen receptor (Homo sapiens) (P03372 whole entry, looked up, the tested form may be a part): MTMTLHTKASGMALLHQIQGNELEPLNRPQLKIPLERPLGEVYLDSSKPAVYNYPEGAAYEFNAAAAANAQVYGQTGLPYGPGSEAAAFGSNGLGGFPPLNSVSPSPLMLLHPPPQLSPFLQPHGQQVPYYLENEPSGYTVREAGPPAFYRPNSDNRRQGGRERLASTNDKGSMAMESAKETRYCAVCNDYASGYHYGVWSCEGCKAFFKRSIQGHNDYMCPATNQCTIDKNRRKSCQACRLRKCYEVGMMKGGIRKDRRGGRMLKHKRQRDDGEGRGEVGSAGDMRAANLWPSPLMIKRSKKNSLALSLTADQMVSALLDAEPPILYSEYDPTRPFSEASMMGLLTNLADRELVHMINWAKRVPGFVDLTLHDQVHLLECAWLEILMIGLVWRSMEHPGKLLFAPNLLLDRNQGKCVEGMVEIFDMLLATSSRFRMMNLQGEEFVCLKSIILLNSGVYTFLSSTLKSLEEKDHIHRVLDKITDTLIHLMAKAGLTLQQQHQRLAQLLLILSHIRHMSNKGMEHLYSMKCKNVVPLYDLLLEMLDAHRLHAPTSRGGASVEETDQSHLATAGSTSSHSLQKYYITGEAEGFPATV
`O=S(=O)(NCCc1ccccc1)c1ccccc1` was tested, and the coactivator binding (% of control) was 245% [fluorescence artefact?] (active).
`Cc1nc(NC(=O)CN(C)S(=O)(=O)c2ccc(Cl)cc2)sc1C` gave a coactivator binding (% of control) of 105%.
`Cn1c(C(=O)NCCCN2CCN(c3cccc(Cl)c3)CC2)cc2c(=O)n(C)c3ccccc3c21` showed a coactivator binding (% of control) of 132%.
`CCc1c(-c2ccccc2)nc(N)c(C#N)c1-c1cccs1` showed a coactivator binding (% of control) of 95.7%.
For `CCc1nnc(NC(=O)CCC(=O)NCc2ccccc2OC)s1`, the coactivator binding (% of control) was 76.9%.
With `CC(=NCc1ccco1)c1c(C(F)(F)F)[nH]n(-c2nc3ccccc3s2)c1=O` the coactivator binding (% of control) was 109%.
`c1ccc(C(c2ccccc2)N2CCN(Cc3nnnn3C3CCCCC3)CC2)cc1` was tested, and the coactivator binding (% of control) was 209% [fluorescence artefact?] (active).
For `Cc1cccc2cc(C#N)c(N3CCCC3)nc12`, the coactivator binding (% of control) was 109%.
Work on `Cc1cc(C)nc(N2CCN(c3ncnc4c3oc3ccccc34)CC2)n1` yielded a coactivator binding (% of control) of 144%.
Work on `CCOC(=O)c1nnn(-c2nonc2OC)c1-c1ccccc1` yielded a coactivator binding (% of control) of 102%.
`COc1cccc(NC(=O)Cc2ccc(C)cc2)c1` was tested, and the coactivator binding (% of control) was 96.3%.
`CC(C)N1C(=S)SC(C)(C)C1n1oc(=O)n(-c2ccc(Cl)c(Cl)c2)c1=O` (configuration not stated) was tested, and the coactivator binding (% of control) was 113%.
With `CCOC(=O)c1cc2cc(-c3c(C(=O)OCC)oc4cc(O)cc(O)c4c3=O)ccc2o1` the coactivator binding (% of control) was 72.5%.
`COc1cc(-c2nc(-c3ccncc3)no2)cc(OC)c1OC` showed a coactivator binding (% of control) of 87.6%.
`CCN1C(=O)/C(=C\N2CCN(c3ccccc3)CC2)SC1=S` was tested, and the coactivator binding (% of control) was 289% (active).
In the case of `COc1ccc2c(c1)cc1n2CCN=C1NN`, the coactivator binding (% of control) is reported as 90.7%.
Work on `O=C(CSc1nc2cccnc2n1Cc1ccccc1)N1CCc2ccccc21` yielded a coactivator binding (% of control) of 156%.
With `COc1ccccc1NC(=O)CSc1nc2sc(C)c(C)c2c(=O)n1Cc1ccco1` the coactivator binding (% of control) was 225% (active).
With `COc1ccc(N(CC(=O)NC2CCCCC2)C(=O)CNC(=O)c2ccco2)c(OC)c1` the coactivator binding (% of control) was 113%.
`CC(C)(C)n1nnnc1C(c1ccc(Cl)cc1)N1CCSCC1` (configuration not stated) was tested, and the coactivator binding (% of control) was 105%.
`O=C(NCCc1ccc(Cl)cc1)C1CC(=O)N(C2CCCCC2)C1` (configuration not stated) was tested, and the coactivator binding (% of control) was 133%.
`Cc1c(-c2ccccc2)nc(N)c(C#N)c1-c1cccs1` gave a coactivator binding (% of control) of 155%.
Molecule `CCN(CC)C(=O)CSc1ncnc2c1cnn2-c1ccccc1` has a coactivator binding (% of control) of 117%.
Work on `CCOc1cc2[nH]c(=S)n(Cc3ccc(C(=O)NCCOC)cc3)c(=O)c2cc1OCC` yielded a coactivator binding (% of control) of 163%.
For `CCOC(=O)c1nnn(-c2nonc2-n2cccc2)c1CN1CCC(C(=O)OCC)CC1`, the coactivator binding (% of control) was 114%.
`Cc1cccc(C(=O)Nc2ccccc2N2CCN(c3ccc(F)cc3)CC2)c1` was tested, and the coactivator binding (% of control) was 97.2%.
In the case of `CN(C)c1ccc(CNC2C3CC4CC(C3)CC2C4)cc1` (configuration not stated), the coactivator binding (% of control) is reported as 105%.
With `CCn1c(=O)cc(OCC(=O)NCCCN2CCN(c3cccc(Cl)c3)CC2)c2ccccc21` the coactivator binding (% of control) was 107%.
`COc1ccc(OC(C)C(=O)Nc2cccnc2)cc1` (configuration not stated) gave a coactivator binding (% of control) of 102%.
Molecule `COCCNC(=O)C(c1ccc(C)o1)N(Cc1cccs1)C(=O)c1snc(C(N)=O)c1N` (configuration not stated) has a coactivator binding (% of control) of 117%.
Work on `Cc1cccc(-c2nc3c(c(SCC(=O)N4CCOCC4)n2)CCCC3)c1` yielded a coactivator binding (% of control) of 94.4%.
`O=C(c1cc2c(s1)CCC2)N1CCN(c2ccccc2)CC1` showed a coactivator binding (% of control) of 19.5%.
Molecule `Cc1ccc(OCC(=O)Nc2ccc(-c3nnc(-c4ccco4)o3)cc2)cc1` has a coactivator binding (% of control) of 172%.
For `O=C(c1ccc2c(c1)OCO2)N1CCN(C(=O)c2ccco2)CC1`, the coactivator binding (% of control) was 103%.
Work on `CC(=O)Oc1ccc(NC(=O)CCC2CCCCC2)c(C(=O)O)c1` yielded a coactivator binding (% of control) of 105%.
`CCn1c(COc2ccccc2)nnc1SCC(=O)Nc1ccc2c(c1)OCCO2` showed a coactivator binding (% of control) of 115%.
`CCN1CCN(c2ncnc3c2oc2nc(C)c4c(c23)CC(C)(C)OC4)CC1` gave a coactivator binding (% of control) of 95.8%.
For `Cc1cc(=O)oc2cc(OCC3CC(c4ccccc4Cl)=NO3)ccc12` (configuration not stated), the coactivator binding (% of control) was 117%.
With `CC(C)c1nc2oc3c(N4CCN(C)CC4)ncnc3c2c2c1CCC2` the coactivator binding (% of control) was 373% [fluorescence artefact?] (active).
Molecule `N#C/C(=C1\CCCN1)c1nc(-c2ccccc2)cs1` has a coactivator binding (% of control) of 116%.
Work on `Cn1c(SCC(=O)N2CCCc3ccccc32)nc2ccccc2c1=O` yielded a coactivator binding (% of control) of 84.1%.
With `COc1ccc(CC(=O)Nc2ccc(-c3nnc(-c4ccc(C)cc4)o3)cc2)cc1` the coactivator binding (% of control) was 359% [fluorescence artefact?] (active).
`O=C(NCCCN1CCCCCC1)C1CC(=O)N(C2CCCC2)C1` (configuration not stated) was tested, and the coactivator binding (% of control) was 688% [fluorescence artefact?] (active).
`Cc1cc(C)n(-c2nc(O)cc(=O)[nH]2)n1` was tested, and the coactivator binding (% of control) was 103%.
`CCC(C)(C(=O)NC1CCCCC1)N(C)C(=O)c1ccc2c(c1)OCO2` (configuration not stated) showed a coactivator binding (% of control) of 107%.
For `O=C(O)CSc1nccn1-c1cccc(Cl)c1`, the coactivator binding (% of control) was 100%.
In the case of `CSc1nnc2c(n1)OC(c1cn(C)c3ccccc13)N(C(C)=O)c1ccccc1-2` (configuration not stated), the coactivator binding (% of control) is reported as 120%.
With `CO/N=C(/CS(=O)(=O)c1ccc(Br)cc1)c1ccc(OC)cc1` the coactivator binding (% of control) was 94.8%.
For `COc1ccc(S(=O)(=O)N2CCOCC2)cc1C(=O)Nc1nc2ccccc2s1`, the coactivator binding (% of control) was 206% [fluorescence artefact?] (active).
With `CCCCCCC12CCC(C(=O)O)(CC1)CC2` the coactivator binding (% of control) was 104%.
With `COCCCNC(=O)CN1CCN(Cc2ccccc2Cl)C1=O` the coactivator binding (% of control) was 107%.
For `O=C(Cn1cnc2ccccc2c1=O)NCC1COc2ccccc2O1` (configuration not stated), the coactivator binding (% of control) was 104%.
With `CCOc1cc(C2C(C(=O)OC)=CN(C3CCCC3)C=C2C(=O)OC)cc(Br)c1O` the coactivator binding (% of control) was 210% [fluorescence artefact?] (active).
For `CC(=O)Nc1ccc(NC(=O)c2sc3nc4c(c(-c5ccc(C)cc5)c3c2N)CCC4)cc1`, the coactivator binding (% of control) was 1100% [fluorescence artefact?] (active).
In the case of `CCOC(=O)CN(Cc1ccc(OC)c(OC)c1)S(=O)(=O)c1ccc(OC)cc1`, the coactivator binding (% of control) is reported as 114%.
`Cc1nc(SCC(=O)Nc2cc(C)on2)c2c3c(sc2n1)CCCC3` gave a coactivator binding (% of control) of 128%.
With `CCOc1nc(-c2ccc(OC)cc2)ccc1-c1noc(-c2cc(OC)c(OC)c(OC)c2)n1` the coactivator binding (% of control) was 239% (active).
Work on `COc1ccc(CCNC(=O)CN(c2ccccc2)S(C)(=O)=O)cc1OC` yielded a coactivator binding (% of control) of 76.4%.
Molecule `CS(=O)(=O)N(CC(=O)N1CCN(c2cccc(Cl)c2)CC1)c1ccccc1` has a coactivator binding (% of control) of 118%.
For `O=C(NCc1ccccc1)C1CCCN(S(=O)(=O)c2cccs2)C1` (configuration not stated), the coactivator binding (% of control) was 91.1%.
With `COc1ccc(CCn2c(=N)c(C(=O)NCc3ccco3)cc3c(=O)n4cccc(C)c4nc32)cc1` the coactivator binding (% of control) was 92.3%.
In the case of `Cc1nc(SCC(=O)Nc2cc(C)on2)c2c(C)c(C)sc2n1`, the coactivator binding (% of control) is reported as 565% [fluorescence artefact?] (active).
Molecule `CCn1c(Cc2ccccc2)nnc1SCC(=O)Nc1ccccc1` has a coactivator binding (% of control) of 122%.
For `CCOc1cc(C(=O)Nc2c(C)ccc3nsnc23)cc(OCC)c1OCC`, the coactivator binding (% of control) was 78.1%.
`CCOC(=O)c1cnc(-n2nc(C)cc2C)nc1Nc1cccc(C(C)=O)c1` was tested, and the coactivator binding (% of control) was 868% [fluorescence artefact?] (active).
Molecule `O=C1/C(=C/c2cccs2)CCc2ccccc21` has a coactivator binding (% of control) of 66.3%.
`Cc1cccc(N(C(=O)c2ccc(CN3CCOCC3)o2)C(C(=O)NC2CCCCC2)c2ccc(F)cc2)c1` (configuration not stated) gave a coactivator binding (% of control) of 114%.
`CCOc1ccc(-c2nnn(CC(=O)N3CCN(c4ccc(OC)cc4)CC3)n2)cc1OCC` showed a coactivator binding (% of control) of 87.8%.
`CCOc1ccc(NC(=O)C2CCCN(C(=O)Nc3ccccc3)C2)cc1` (configuration not stated) was tested, and the coactivator binding (% of control) was 106%.
Work on `OC(COc1ccc2ccccc2c1)Cn1cncn1` (configuration not stated) yielded a coactivator binding (% of control) of 100%.
In the case of `O=C(CSc1nnc(-c2cnccn2)n1Cc1ccco1)c1ccc(Cl)c(Cl)c1`, the coactivator binding (% of control) is reported as 137%.
For `COc1ccc(-n2c(C)cc(C(=O)CSc3nnc(-c4cccs4)o3)c2C)cc1`, the coactivator binding (% of control) was 201% (active).
In the case of `CCOc1ccc(S(=O)(=O)NCC2CCCO2)cc1` (configuration not stated), the coactivator binding (% of control) is reported as 97.5%.
With `CCc1nc(N2CCN(c3nc(C)cc(C)n3)CC2)c2oc3ccccc3c2n1` the coactivator binding (% of control) was 155%.
Work on `CCOc1ccc(C(=O)NCCCN2CCCC2=O)cc1` yielded a coactivator binding (% of control) of 96%.
Work on `Cc1ccc(S(=O)(=O)Oc2ccc(/C=N/NC(=O)c3c(Cl)cnn3C)cc2)cc1` yielded a coactivator binding (% of control) of 106%.
Work on `CNC(=S)N1N=C(c2ccccc2)CC1c1ccc(Br)cc1` (configuration not stated) yielded a coactivator binding (% of control) of 171%.
In the case of `Cc1cc(NS(=O)(=O)c2ccccc2)no1`, the coactivator binding (% of control) is reported as 122%.
`Cc1ccc(NC(=O)CSc2nnc(-c3cnccn3)n2Cc2ccco2)cc1C` was tested, and the coactivator binding (% of control) was 335% (active).
Molecule `CCOC(=O)NC(C(F)(F)F)(C(F)(F)F)P(=O)(c1ccccc1)c1ccccc1` has a coactivator binding (% of control) of 95.9%.
`CCSc1nnc(NC(=O)c2ccc(C)cc2)s1` gave a coactivator binding (% of control) of 95.5%.
`CN(C)c1ccnc2sc3c(=O)n(-c4ccc(Cl)cc4)cnc3c12` gave a coactivator binding (% of control) of 162%.
`CCN(CC)C(=O)CSc1nnc(-c2cccc(OC)c2)o1` showed a coactivator binding (% of control) of 105%.
With `Cc1ccc(NC(=S)NC(NC(=O)Cc2cccc3ccccc23)C(Cl)(Cl)Cl)cc1` (configuration not stated) the coactivator binding (% of control) was 77.9%.
In the case of `COCCn1c(C)cc(C(=O)CSc2ncnc3sc4c(c23)CCC4)c1C`, the coactivator binding (% of control) is reported as 409% [fluorescence artefact?] (active).
In the case of `Cc1cc(C)nc(-n2nc(C)cc2NC(=O)c2ccc(Br)o2)n1`, the coactivator binding (% of control) is reported as 427% (active).
`Cc1cc(C)n(C(=O)CCNC(=O)c2ccccc2Cl)n1` showed a coactivator binding (% of control) of 100%.
`O=C(CSc1nnc(-c2ccc(NS(=O)(=O)c3ccccc3)cc2)o1)NCC1CCCO1` (configuration not stated) gave a coactivator binding (% of control) of 103%.
With `CCOc1ccccc1NC(=O)C1CCCN(C(=O)Nc2ccccc2)C1` (configuration not stated) the coactivator binding (% of control) was 92.4%.
Work on `CCOc1ccc(NC(=O)CN(C)CC(=O)Nc2cccc(Cl)c2C)cc1OCC` yielded a coactivator binding (% of control) of 105%.
Molecule `N#CCSc1nc2ccccc2c(=O)n1-c1ccccc1` has a coactivator binding (% of control) of 100%.
Work on `O=C(CO/N=C/c1ccccc1O)NNC(=O)c1ccccc1Cl` yielded a coactivator binding (% of control) of 102%.
